Laboratory results published in PubChem BioAssay.

Experiment: plasmodial surface anion channel blockers, osmotic lysis – cell-based, P. falciparum Indochina, OD700, 18 h, primary screen (AID 1157)
Conditions: P. falciparum Indochina infected erythrocytes, osmotic lysis OD700, 18 h; higher = more signal, called active from +8 up or from −8 down

z-score, inactive:
C=CCOC(=O)[C@@H]1[C@H]2C(=O)O[C@H](c3ccccc3)[C@H](c3ccccc3)N2[C@H](c2ccc(OCCOC(=O)[C@H]3C[C@H]4C(=O)N5CCC[C@H]5C(=O)N4[C@H]3c3ccc(O)cc3)cc2)[C@@]12C(=O)Nc1ccccc12 -1.39, C[C@@H]1CC[C@H]2C(=O)N3[C@@H](CC[C@@H](C)[C@@H]3c3cccc(N4CCOCC4)c3)C(=O)N2[C@H]1c1cccc(N2CCOCC2)c1 0.197, COc1ccc(-c2ccccc2[C@@H]2N[C@H](C(=O)O)CC[C@H]2C)cc1 -0.0201, CN1CCC(CCCO)=CC1C1CC1 (configuration not stated) -1.9, C=CCC(OC(C)=O)[C@@H]1[C@@H](N(Cc2cc3ccccc3o2)C(=O)c2ccc(C)cc2)c2cc(OCCCO)ccc2N1C(=O)c1ccc2ccccc2n1 (some centres not stated) 0.432, C[C@H]1COC(=O)[C@H](Cc2ccccc2)NC(=O)[C@@H](C)COC(=O)[C@H](Cc2ccccc2)NC1=O -1.93, CCN1C(C)=C(C(=O)OC)[C@@H](c2ccccc2)N2C(=O)[C@@]3(C(=O)OC)O[C@@]12[C@@H]1C(=O)N(c2ccccc2)C(=O)[C@@H]13 -1.08, CCCC/C=C/[C@H]([C@@H](O)Cc1ccccc1)N(CC#Cc1ccccc1)Cc1ccccc1Br 0.522, Cc1ccc(S[C@]2(C(=O)NCCCN(C)C)CC(=O)N(C3CCCCC3)[C@@H]2c2ccc(CO)cc2I)cc1 -1.07, CO[C@@H]1COC(=O)[C@H](C)NC(=O)CC=C[C@@H](C)[C@H](NS(=O)(=O)c2ccc(C)cc2)COC(=O)CC=C[C@@H]1C -0.0387, C=CCNC(=O)[C@H]1[C@@H]2C(=O)O[C@@H](c3ccccc3)[C@@H](c3ccccc3)N2[C@@H](c2ccccc2OCCO)[C@]12C(=O)N(C(=O)OCCOC)c1ccc(C#CCC(C(=O)OC)C(=O)OC)cc12 -2.13, CC(=O)NCCCC[C@@H]1NC(=O)[C@@H]2C[C@H](C(=O)NCCCCCCN(C)C)[C@H](c3ccc(O)cc3)N2C1=O -2.32, O=C(NCC(O)CO)[C@]1(Cc2ccccc2)N=C(c2ccc(OCCCO)cc2)O[C@@H]1c1ccccc1 (some centres not stated) 0.35, C[C@H]1NC(=O)[C@@H](C)NC(=O)[C@@]23C(=O)N[C@@H](Cc4ccccc4)C2[C@H](C)[C@@]2(C)O[C@H]2C3/C=C/C/C=C\CNC1=O (some centres not stated) 0.157, CC(C)N1CC=CC23O[C@@H]4/C=C\CCCOC(=O)C4[C@H]2C(=O)N(CCO)[C@@H]3C1=O (some centres not stated) -0.806, C=CC[C@]1(C(=O)O)N=C(c2ccc(OCCCO)cc2)O[C@H]1c1ccccc1 0.198, CC(C)CNC(=O)[C@@]1(C)c2ccccc2C(=O)N(Cc2ccc(OC(F)(F)F)cc2)[C@H]1c1ccc(CO)cc1 -0.0139, CO[C@H]1COC(=O)[C@H](Cc2ccccc2)NC(=O)CC=C[C@@H](C)[C@H](OC)COC(=O)CC=C[C@@H]1C -1.27, C=C(COC)/C(=C/C[C@@H](OC(=O)c1ccncc1)c1ccc(OCCO)cc1)c1cc(C(=O)OC)ccc1OC -1.53, CSCC[C@@H]1NC(=O)CC=C[C@@H](C)COC(=O)[C@H](CCSC)NC(=O)CC=C[C@@H](C)COC1=O -1.85, O=C1OCC=C[C@H]2OC34C=CCN(Cc5ccccc5)C(=O)[C@H]3N(CCCCCO)C(=O)[C@@H]4[C@@H]12 (some centres not stated) -1.34, Cc1ccc(S[C@]2(C(=O)NCCN3CCOCC3)CC(=O)N(C3Cc4ccccc4C3)[C@@H]2c2ccc(CO)cc2I)cc1 -0.926, COC(=O)C[C@H]1O[C@]2(C(=O)N(C)c3ccccc32)[C@@H](C)[C@@H]1[Si](C)(C)c1ccc(OC)cc1 -2.34, CC/C=C/C(=O)N(C[C@@H]1CCCO1)[C@@H]1CC(C(=O)NCCO)=C[C@H](Oc2c(I)cc(CO)cc2OC)[C@H]1O -1.48, C=C[C@H](OC)[C@@H](OC(=O)Nc1ccc(SC)cc1)c1ccc(OC)c(O)c1 -1.02, CN1C2C=C(c3ccc(CO)cc3)C(C3C(=O)N(C(N)=O)C(=O)C32)C1c1cccs1 (configuration not stated) -1.37, C=CCN(C(=O)C1N(c2ccc(CCO)cc2)C(=O)C2C(C(=O)O)C3C=CC21O3)C(C)(C)C (configuration not stated) -1.91
